According to the supplement of paper PMC10338343:
± gives the standard deviation.

System: MILI (PIWIL2) piRISC loaded with L1MC piRNA (26 nt)
Assay: pre-steady-state target cleavage rate (min^-1); guide: L1MC piRNA 5'p-UAACUAAAUACUAUGCAAGCUGUAGG; MIWI and MILI are mouse PIWI proteins and EfPiwi is from a freshwater sponge; tags in brackets are library labels; higher = faster piRNA-guided slicing of the target
Procedure, shortened: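 A transcribed, DNA-blocked target RNA library […] was incubated at 33 °C for 0–8 or 0–960 min with 1 nM active affinity-purified piRISC carrying one synthetic guide, in HEPES–potassium acetate buffer with or without 500 nM GTSF1 partner protein. Uncleaved targets were then sequenced and normalised to depth and to weakly complementary targets. Data from three trials were pooled, with k3 capped at 0.0001 min^-1, and a burst-and-steady-state fit yielded the pre-steady-state cleavage rate.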

[1] = auxiliary factor: 500 nM mouse GTSF1
[2] = auxiliary factor: none (no GTSF1)
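Further: 1 nM active piRISC with 0.1 nM target library at 33 °C single turnover.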

Sequence	pre-steady-state target cleavage rate [1]	pre-steady-state target cleavage rate [2]
UCCUGGAUCAGCUUGCAUAGAUUUUAGUUA	0.0267 ± 0.007	0.00395 ± 0.0023
UCCUGGAUGUGCUAGGAUAGUAUUUAGUUA	0.103 ± 0.014	0.00564 ± 0.0022
UCCUGGAUGAGCCUGCAUAGUAUUUAGUUA	0.157 ± 0.019	0.00748 ± 0.0033
UCCUGGAUGAGGUAGCAUAGUAUUUAGUUA	0.0611 ± 0.0091	0.00664 ± 0.0022
UCCUGGAUGUCGUUGAAUAGUAUUUAGUUA	0.0817 ± 0.015	0.0047 ± 0.0024
UCCUGGAUGAGGUUGCAUUGUAUUUAGUUA	0.0484 ± 0.01	0.00431 ± 0.0027
UCCUGGAUGAGCUUGCUUAGUAUUUUGUUA	0.138 ± 0.021	0.00587 ± 0.0022
UCCUGGAUGUCGUUGCCUAGUAUUUAGUUA	0.0556 ± 0.0094	0.00949 ± 0.0028
UCCUGGUACAGCUUGCAUAGUCAUUUAGUUA	0.0147 ± 0.0072	0.00451 ± 0.0041
UCCUGGAUGUGCAUGCAUAGUUUUUAGUUA	0.01 ± 0.0069	0.00641 ± 0.003
UCCUGGAUGUCGUUGCAUAGUAAUUUAGUUA	0.0127 ± 0.0059	0.00447 ± 0.0029
UCCUGGAACAGCUUGCAUAGUGAUUUAGUUA	0.0178 ± 0.007	0.00499 ± 0.0023
UCCUGGAACUCCUUGCAUAGUAUUUAGUAA	0.169 ± 0.02	0.00259 ± 0.0025
UCCUGGAUGAGCAUGCAUAGUAUUAAGUUA	0.22 ± 0.024	0.00547 ± 0.0024
UCCUGGAUGUGCUUGCAAAGUUUUUAGUUA	0.00595 ± 0.0038	0.0065 ± 0.0023
UCCUGGUACAGCAAGCAUAGUAUUUAGUAA	0.239 ± 0.029	0.00526 ± 0.0023
UCCUGGAUGAGCUUGCAUAGUAUUUAGUAUA	0.218 ± 0.028	0.00501 ± 0.0033
UCCUGGAACAGCUUGGUAAGUAUUUAGUUA	0.115 ± 0.014	0.00498 ± 0.0019
UCCUGGAUGAGCUUGCAUUGUAUAUAGUUA	0.0992 ± 0.012	0.00388 ± 0.0029
UCCUGGAUCAGCAUGGAUAGUAUUUAGUUA	0.19 ± 0.0097	0.0106 ± 0.0024
UCCUGGAUGUCGAAGCAUAGUAUAUAGUUA	0.0508 ± 0.015	0.00342 ± 0.0022
UCCUGGAUGUCCUUGCAUAGUUAUUUAGUUA	0.0103 ± 0.0056	0.00393 ± 0.0027
UCCUGGAUGAGCAUGCAUAGUAAUUAGUUA	0.156 ± 0.021	0.00824 ± 0.0028
UCCUGGAUCAGCUUGCAAACUAUUUAGUUA	0.0267 ± 0.0067	0.00375 ± 0.0019
UCCUGGAUGUCGUUGCAUAGUAUCUUAGUUA	0.0991 ± 0.021	0.00848 ± 0.0026
UCCUGGAUGUCGAUGCAUAGUAUUUAGGUUA	0.0911 ± 0.016	0.00466 ± 0.0031
UCCUGGUACAGCUUGCAUAGUGAUUUAGUUA	0.0336 ± 0.01	0.00917 ± 0.0038
UCCUGGAUGUCCUGUGCAUAGUAUUUAGUUA	0.0823 ± 0.025	0.0123 ± 0.0036
UCCUGGAUCAGCUUCCUUAGUAUUUAGUUA	0.122 ± 0.018	0.00478 ± 0.0016
UCCUGGAUGUGCUAGCAUUGUAUUUAGUUA	0.0146 ± 0.0031	0.00365 ± 0.0026
